Results on twelve sequences are retold here after publication PMC8384837, “Expanding the binding specificity for RNA recognition by a PUF domain”.

Holding throughout (test): yeast three-hybrid, YBZ-1, SC-Leu-His + 0.5 mM 3-AT, 4 days
Conditions in all cases: tags: N-Gal4 AD-HA kept; label: inside an RPR1-promoter hybrid RNA with tandem MS2 sites; ssRNA

One test concerns the target PUM1 PUF domain R3-LSG (Homo sapiens, UniProt Q14671 828-1176, C935L;R936S;Q939G). In a few lines: (§1)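 The interaction score is the log change in how often each variant appears, from input to selection. Frequencies came from PCR-amplified, Illumina-sequenced repeat regions of Pumilio-1 PUF domain libraries grown in strain YBZ-1 (LexA–MS2 coat fusion, HIS3 reporter) alongside matching RNA elements. Input plates were SC-Leu and selection plates were SC-Leu-His + 0.5 mM 3-AT, each for four days, and the log2 calculation used a pseudocount of 1 where a variant was absent.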

In another test the target is PUM1 PUF domain R3-SPT (Homo sapiens, UniProt Q14671 828-1176, C935S;R936P;Q939T). In a few lines: as §1
A further test concerns the target PUM1 PUF domain R3-LST (Homo sapiens, UniProt Q14671 828-1176, C935L;R936S;Q939T). In short, it runs like this:
as §1

Another test addresses PUM1 PUF domain R3-RIA (Homo sapiens, UniProt Q14671 828-1176, C935R;R936I;Q939A). In short, it runs like this: as §1
For the next test, the target named is PUM1 PUF domain R8-PWQ (Homo sapiens, UniProt Q14671 828-1176, N1122P;Y1123W). In a few lines:
as §1

For the next test, the target named is T1, PUM1 PUF domain R6-VWV (Homo sapiens, UniProt Q14671 828-1176, N1043V;Y1044W;Q1047V).
T1 sequence: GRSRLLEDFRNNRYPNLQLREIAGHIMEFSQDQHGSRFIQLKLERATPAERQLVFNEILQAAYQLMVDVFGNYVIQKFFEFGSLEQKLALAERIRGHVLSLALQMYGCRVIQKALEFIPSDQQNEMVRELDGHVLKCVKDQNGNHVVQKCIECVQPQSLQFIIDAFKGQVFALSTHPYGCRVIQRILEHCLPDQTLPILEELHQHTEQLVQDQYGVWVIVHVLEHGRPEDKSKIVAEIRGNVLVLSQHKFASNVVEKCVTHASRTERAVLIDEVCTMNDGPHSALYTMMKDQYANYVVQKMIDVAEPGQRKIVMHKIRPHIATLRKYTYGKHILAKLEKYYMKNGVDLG
In a few lines: as §1

The target in a further test is PUM1 PUF domain R4-DFG (Homo sapiens, UniProt Q14671 828-1176, N971D;H972F;Q975G). In short, it runs like this:
as §1

The target of the next test is PUM1 PUF domain R4-GPR (Homo sapiens, UniProt Q14671 828-1176, N971G;H972P;Q975R). In short, it runs like this:
as §1

Another test addresses PUM1 PUF domain R4-NQQ (Homo sapiens, UniProt Q14671 828-1176, H972Q). In a few lines:
as §1

The target in the next test is PUM1 PUF domain R7-VSR (Homo sapiens, UniProt Q14671 828-1176, S1079V;N1080S;E1083R). In a few lines:
as §1

The next test deals with PUM1 PUF domain R5-KAN (Homo sapiens, UniProt Q14671 828-1176, C1007K;R1008A;Q1011N). In a few lines:
as §1

In a further test the target is PUM1 PUF domain R5-RAS (Homo sapiens, UniProt Q14671 828-1176, C1007R;R1008A;Q1011S). In short, it runs like this: as §1
PUM1 PUF domain R5-RAS, sequence (Q14671 828-1176 C1007R/R1008A/Q1011S): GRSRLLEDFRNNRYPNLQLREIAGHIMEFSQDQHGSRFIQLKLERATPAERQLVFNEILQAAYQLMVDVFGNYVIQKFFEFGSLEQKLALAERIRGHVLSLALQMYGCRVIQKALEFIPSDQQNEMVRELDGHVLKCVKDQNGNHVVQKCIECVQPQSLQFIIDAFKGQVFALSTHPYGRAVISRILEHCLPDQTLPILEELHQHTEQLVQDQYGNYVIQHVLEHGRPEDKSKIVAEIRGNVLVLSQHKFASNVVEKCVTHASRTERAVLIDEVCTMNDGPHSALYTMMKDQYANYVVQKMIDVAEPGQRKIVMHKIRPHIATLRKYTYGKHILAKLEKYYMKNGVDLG
In the next test the target is PUM1 PUF domain R2-RQC (Homo sapiens, UniProt Q14671 828-1176, N899R;Y900Q;Q903C). In short, it runs like this: as §1
PUM1 PUF domain R2-RQC, sequence (Q14671 828-1176 N899R/Y900Q/Q903C): as the sequence (Q14671 828-1176 C1007R/R1008A/Q1011S) above, with N72R, Y73Q, Q76C, R180C, A181R, S184Q counted along it
Another test addresses PUM1 PUF domain R8-NWF (Homo sapiens, UniProt Q14671 828-1176, Y1123W;Q1126F). In short, it runs like this:
as §1

A further test addresses PUM1 PUF domain R8-SYK (Homo sapiens, UniProt Q14671 828-1176, N1122S;Q1126K). In short, it runs like this:
as §1

Another test concerns the target PUM1 PUF domain R1-KKS (Homo sapiens, UniProt Q14671 828-1176, S863K;R864K;Q867S). In a few lines:
as §1

PUM1 PUF domain R3-LST, sequence (Q14671 828-1176 C935L/R936S/Q939T): as the sequence (Q14671 828-1176 C1007R/R1008A/Q1011S) above, with C108L, R109S, Q112T, R180C, A181R, S184Q counted along it
PUM1 PUF domain R3-LSG, sequence (Q14671 828-1176 C935L/R936S/Q939G): as the sequence (Q14671 828-1176 C1007R/R1008A/Q1011S) above, with C108L, R109S, Q112G, R180C, A181R, S184Q counted along it
PUM1 PUF domain R8-NWF, sequence (Q14671 828-1176 Y1123W/Q1126F): as the sequence (Q14671 828-1176 C1007R/R1008A/Q1011S) above, with R180C, A181R, S184Q, Y296W, Q299F counted along it
PUM1 PUF domain R5-KAN, sequence (Q14671 828-1176 C1007K/R1008A/Q1011N): as the sequence (Q14671 828-1176 C1007R/R1008A/Q1011S) above, with R180K, S184N counted along it
PUM1 PUF domain R8-SYK, sequence (Q14671 828-1176 N1122S/Q1126K): as the sequence (Q14671 828-1176 C1007R/R1008A/Q1011S) above, with R180C, A181R, S184Q, N295S, Q299K counted along it
PUM1 PUF domain R1-KKS, sequence (Q14671 828-1176 S863K/R864K/Q867S): as the sequence (Q14671 828-1176 C1007R/R1008A/Q1011S) above, with S36K, R37K, Q40S, R180C, A181R, S184Q counted along it
PUM1 PUF domain R3-RIA, sequence (Q14671 828-1176 C935R/R936I/Q939A): as the sequence (Q14671 828-1176 C1007R/R1008A/Q1011S) above, with C108R, R109I, Q112A, R180C, A181R, S184Q counted along it

“GGCUAGAACUAGUGGAUCCCCCGGCGCCCGGCGGCUCGAGCCCGGGUAAGUGUAAUUAGUCUGCAUGCCGCCGGGCGCCAUGCCUGCAGGUCGACUCUAGAAAACAUG”: the binding signal with PUM1 PUF domain R3-LSG was 1.48 log2 enrichment (interaction score); in the test with PUM1 PUF domain R3-SPT it was 1.18 log2 enrichment (interaction score); with PUM1 PUF domain R3-LST, 2.71 log2 enrichment (interaction score); in the test with PUM1 PUF domain R3-RIA, 3.43 log2 enrichment (interaction score). Turning to “GGCUAGAACUAGUGGAUCCCCCGGCGCCCGGCGGCUCGAGCCCGGGUAAGUGUAAGUAGUCUGCAUGCCGCCGGGCGCCAUGCCUGCAGGUCGACUCUAGAAAACAUG”, the binding signal with PUM1 PUF domain R3-LSG is 2.82 log2 enrichment (interaction score); with PUM1 PUF domain R3-LST it was 3.44 log2 enrichment (interaction score). As for “GGCUAGAACUAGUGGAUCCCCCGGCGCCCGGCGGCUCGAGCCCGGGUAAGUGUAAAUAGUCUGCAUGCCGCCGGGCGCCAUGCCUGCAGGUCGACUCUAGAAAACAUG”, the binding signal with PUM1 PUF domain R8-PWQ was 3.79 log2 enrichment (interaction score); in the test with PUM1 PUF domain R6-VWV, 1.13 log2 enrichment (interaction score); in the test with PUM1 PUF domain R4-DFG, 5.83 log2 enrichment (interaction score); with PUM1 PUF domain R3-SPT it was 2.13 log2 enrichment (interaction score). As to “GGCUAGAACUAGUGGAUCCCCCGGCGCCCGGCGGCUCGAGCCCGGGUAAGUGUAUAUAGUCUGCAUGCCGCCGGGCGCCAUGCCUGCAGGUCGACUCUAGAAAACAUG”, the binding signal with PUM1 PUF domain R4-GPR was 0.87 log2 enrichment (interaction score); with PUM1 PUF domain R4-NQQ it was 2.71 log2 enrichment (interaction score).

For “GGCUAGAACUAGUGGAUCCCCCGGCGCCCGGCGGCUCGAGCCCGGGUAAGUGUACAUAGUCUGCAUGCCGCCGGGCGCCAUGCCUGCAGGUCGACUCUAGAAAACAUG”, the binding signal in the test with PUM1 PUF domain R4-GPR is 2.58 log2 enrichment (interaction score); in the test with PUM1 PUF domain R4-DFG it was 2.96 log2 enrichment (interaction score). Turning to “GGCUAGAACUAGUGGAUCCCCCGGCGCCCGGCGGCUCGAGCCCGGGUAAGUGAAAAUAGUCUGCAUGCCGCCGGGCGCCAUGCCUGCAGGUCGACUCUAGAAAACAUG”, the binding signal with PUM1 PUF domain R6-VWV is 4.54 log2 enrichment (interaction score).

Consider “GGCUAGAACUAGUGGAUCCCCCGGCGCCCGGCGGCUCGAGCCCGGGUAAGUUUAAAUAGUCUGCAUGCCGCCGGGCGCCAUGCCUGCAGGUCGACUCUAGAAAACAUG”, for which the binding signal with PUM1 PUF domain R7-VSR was 3.33 log2 enrichment (interaction score). For the sequence “GGCUAGAACUAGUGGAUCCCCCGGCGCCCGGCGGCUCGAGCCCGGGUAAGUGUCAAUAGUCUGCAUGCCGCCGGGCGCCAUGCCUGCAGGUCGACUCUAGAAAACAUG”, the binding signal is 5.42 log2 enrichment (interaction score) with PUM1 PUF domain R5-KAN and 3.03 log2 enrichment (interaction score) with PUM1 PUF domain R5-RAS. As for “GGCUAGAACUAGUGGAUCCCCCGGCGCCCGGCGGCUCGAGCCCGGGUAAGUGUUAAUAGUCUGCAUGCCGCCGGGCGCCAUGCCUGCAGGUCGACUCUAGAAAACAUG”, in the test with PUM1 PUF domain R5-RAS, the binding signal was 3.24 log2 enrichment (interaction score). With “GGCUAGAACUAGUGGAUCCCCCGGCGCCCGGCGGCUCGAGCCCGGGUAAGUGUAAAGAGUCUGCAUGCCGCCGGGCGCCAUGCCUGCAGGUCGACUCUAGAAAACAUG”, the binding signal in the test with PUM1 PUF domain R2-RQC is 4.25 log2 enrichment (interaction score). As to “GGCUAGAACUAGUGGAUCCCCCGGCGCCCGGCGGCUCGAGCCCGGGUAAGCGUAAAUAGUCUGCAUGCCGCCGGGCGCCAUGCCUGCAGGUCGACUCUAGAAAACAUG”, the binding signal is 2.16 log2 enrichment (interaction score) with PUM1 PUF domain R8-NWF and 4.29 log2 enrichment (interaction score) with PUM1 PUF domain R8-SYK.

“GGCUAGAACUAGUGGAUCCCCCGGCGCCCGGCGGCUCGAGCCCGGGUAAGUGUAAAUUGUCUGCAUGCCGCCGGGCGCCAUGCCUGCAGGUCGACUCUAGAAAACAUG”: the binding signal with PUM1 PUF domain R1-KKS is 5.1 log2 enrichment (interaction score).
